Experiment [1] has as its target Lysosomal acid glucosylceramidase (Homo sapiens) (UniProt P04062). In words: Glucocerebrosidase-p2 (AID 348; in the data active = potency below about 10 µM; also: potency is read from the fitted curve at half-maximal effect). Particulars: purified GBA, blue fluorogenic substrate, 40 min. Summed up: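 Normal human glucocerebrosidase (0.2 nM) with blue fluorogenic substrate (80 uM final) in citrate/phosphate pH 5.9 with 10mM sodium taurocholate, 0.01% tween-20; 40 min RT, NaOH/glycine stop; fluorescence Ex 365/Em 440; AC50 from a titration from 0.6 nM upwards.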

Experiment [2] is described as follows: AP1 Signaling Pathway (AID 357; active = well fitted curve in either direction with a large enough effect, not every such curve was filed as active;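 also: ME-180 reporter cells stimulated with EGF at its EC50 level; % is scaled to controls: 0 for no effect and ±100 for the full control effect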). The settings on record: ME-180 AP-1-bla reporter, EGF-induced, beta-lactamase ratio, 5 h; at 7.69 µM (top of the series) unless noted. Summed up: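 A ratiometric CCF4 readout (405 nm excitation; 460 and 530 nm emission) quantified AP-1-driven beta-lactamase in ME-180 cells after 5 h with compound and EC50 EGF; AC50 values were derived for activators and inhibitors.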

Experiment [3] deals with Cytochrome P450 1A2 (Homo sapiens) (UniProt P05177). Put plainly: p450-cyp1a2 (AID 410). Also: potency is read from the fitted curve at half-maximal effect.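 As to activity change, negative = inhibition: -100% = full effect of reference inhibitor.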 Particulars: recombinant CYP1A2, luciferin-ME demethylation, luminescence; series mostly up to 57 µM. Summed up: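 Read-out is luminescence from luciferin produced by CYP1A2 demethylation of Luciferin-ME (100uM, at Km). Detection reagent stopped the 60 min NADPH-dependent reaction; signals were normalized to 57 uM furafylline.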

The nature of experiment [4]: Stat Signaling Pathway (AID 446; active = well fitted curve in either direction with a large enough effect, not every such curve was filed as active;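 also: ME-180 cervical cancer cells given 40 pM IL-6 alongside compound; SIE-controlled beta-lactamase reporter measured as 460/530 nm FRET emission ratio; % is scaled to controls: 0 for no effect and ±100 for the full control effect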). The settings on record: ME-180 SIE beta-lactamase reporter, IL-6 stimulated, 5 h; at 7.69 µM (top of the series) unless noted. Summed up: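 Emission at 460 and 530 nm (excitation 405 nm) reports SIE-controlled beta-lactamase in ME-180 cells. Cells received compound with 40 pM IL-6 for 5 hrs at 37 C; data scaled between 300 pM IL-6 and 125 nM JAK-inhibitor controls.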

The target of experiment [5] is Glucocorticoid receptor (Homo sapiens) (UniProt P04150). In words: GR-EFC Redistribution (AID 451). Also: potency is read from the fitted curve at half-maximal effect. The settings on record: CHO-K1 GR-EFC translocation, beta-gal luminescence, 2 h. The method, boiled down:
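CHO-K1 cells stably expressing nuclear-localized β-gal enzyme acceptor and GR fused C-terminally to the enzyme donor fragment; ligand-driven nuclear translocation restores β-gal by complementation. Compounds titrated up to 46 uM final, 2 h at 37 °C; luminescence read.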

Experiment [6] concerns the target Mitogen-activated protein kinase 10 (Mus musculus) (UniProt Q61831). Put plainly: JNK3 AlphaScreen Assay (AID 530; active = well fitted curve in either direction with a large enough effect, not every such curve was filed as active;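 also: kinase came from lysate of stimulated human HepG2 cells; signal reports phosphorylation of biotinylated GST-cJun 1-79 at Ser73 with 10 µM ATP; % is scaled to controls: 0 for no effect and ±100 for the full control effect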). The settings on record: JNK3 lysate, c-Jun phosphorylation; series mostly up to 57.1 µM. Summed up:
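Biotinylated GST-cJun(1-79) served as substrate for JNK3 in HepG2 lysates stimulated with IL-1beta and TNF-alpha. ATP was 10 uM final, pH 7.6. Ser73 phosphorylation was quantified by AlphaScreen (680 nm excitation).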

Experiment [7] concerns the target 3',5'-cyclic-AMP phosphodiesterase 4B (Homo sapiens) (UniProt Q07343). Put plainly: qHTS Assay for Inhibitors of PDE-IV (AID 607; active = well fitted activation curve with a large enough effect in the main read-out, with a control signal flat, not every such curve was filed as active; also: % of control where 0% means no effect). Particulars: HEK293 ACTOne CNG channel cells, membrane potential fluorescence; series mostly up to 22.9 µM. Summed up:
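The readout is membrane depolarisation from a cAMP-sensing CNG channel, detected with a potential dye at ex 535/em 590. Cells were HEK293-derived (endogenous PDE-IV) at 1000 cells/well, titrated up to 22.9 uM final.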

The target in experiment [8] is Cytochrome P450 3A4 (Homo sapiens) (UniProt P08684). In words: qHTS Assay for Inhibitors and Substrates of Cytochrome P450 3A4 (AID 884; active = well fitted curve in the direction sought with a large enough effect; an effect the other way counts as inactive or inconclusive; also: nearly all actives have a fitted effect of over 50% in size; also: potency is read from the fitted curve at half-maximal effect). The settings on record: recombinant CYP3A4, Luciferin-PPXE luminescence; series mostly up to 57.1 µM. Summed up: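 Luminescent readout of luciferin produced by CYP3A4 (20 nM) dealkylation of Luciferin-PPXE, 25 uM (its KM). NADPH-driven reaction ran 60 min at RT after 10 min compound preincubation; data scaled to 57 uM ketoconazole as 100% inhibition.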

For experiment [9] the target is unchanged. In words: qHTS Assay for Activators of Cytochrome P450 3A4 (AID 885; active = well fitted curve in the direction sought with a large enough effect; an effect the other way counts as inactive or inconclusive; also: nearly all actives have a fitted effect of over 65% in size; also: potency is read from the fitted curve at half-maximal effect). The settings on record: recombinant CYP3A4, Luciferin-PPXE luminescence, 60 min; series mostly up to 57.1 µM. Summed up:
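Activators are scored by enhanced luminescence from CYP3A4 conversion of luciferin-PPXE (25uM, equal to KM) to luciferin, after 60 min at RT with an NADPH-regenerating system.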

Experiment [10] is described as follows: qHTS Assay for Lipid Storage Modulators (AID 1519). The settings on record: Drosophila S3 cells, BODIPY lipid droplet/cell ratio, laser cytometry, cells loaded with oleic acid; for activity change, negative = inhibition: at 57.5 µM (top of the series). Summed up:
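Cells seeded at 5,000 per well were treated with compounds over a concentration series and loaded with oleic acid (400 uM, as added). Lipid droplet fluorescence (488 nm excitation, 500-530 nm channel) was read by laser-scanning cytometry and normalized to 20 uM Triacsin C.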

Experiment [11] can be described thus: Primary qHTS for small molecule stabilizers of the endoplasmic reticulum resident proteome: Secreted ER Calcium Modulated Protein (SERCaMP) assay (AID 1508630; active = well fitted curve in the direction sought with a large enough effect; an effect the other way counts as inactive or inconclusive; also: % is scaled to controls: 0 for no effect and ±100 for the full control effect). Particulars: SH-SY5Y GLuc-SERCaMP (Gaussia luciferase released on ER calcium loss) secretion, thapsigargin, luminescence; series mostly up to 38.4 µM. Summed up: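 The SH-SY5Y reporter protocol was run at 3 concentrations up to 38.3 uM (primary) or 11 concentrations (follow-up): 16 h compound, 100 nM thapsigargin for 4 h, then extracellular luciferase luminescence.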

In experiment [12] the target is Cytochrome P450 2D6 (Homo sapiens) (UniProt P10635). In words: qHTS Assay for Inhibitors and Substrates of Cytochrome P450 2D6 (AID 891; active = well fitted curve in the direction sought with a large enough effect; an effect the other way counts as inactive or inconclusive; also: potency is read from the fitted curve at half-maximal effect; nearly all actives have a fitted effect of over 60% in size). The settings on record: recombinant CYP2D6, luciferin-ME EGE luminescence; series mostly up to 57.1 µM. The method, boiled down:
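Luminescent read-out of luciferin formed by 5 nM human CYP2D6 demethylating 30 uM Luciferin-ME EGE (Km level) over 60 min at room temperature after NADPH regeneration addition. Data normalized to full inhibition by 1.43 uM quinidine.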

A short description of experiment [13]: qHTS Assay for Identification of Small Molecule Agonists for Hypoxia Response Element Signaling Pathway (AID 914; active = well fitted activation curve with a large enough effect in the signal ratio, with a control signal flat, not every such curve was filed as active; the % refers to the signal ratio; also: % of control where 0% means no effect). Particulars: ME-180 (cervical carcinoma) HRE-bla reporter, beta-lactamase ratio, CoCl2, 17 h; activation: stronger effect = higher value. The method, boiled down:
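In Opti-MEM containing 0.5% dialyzed FBS and 10 mM HEPES, ME-180 HRE-bla cells received a compound titration and EC50 CoCl2. They were incubated 17 hours, then CCF4-loaded 2.5 hours at room temperature before ratio reading.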

Setting [14] is: measured here: cell count channel max response.
The mark [15] stands for this setting: measured here: lipid channel max response.

Each structure is given as a SMILES string. Inconclusive results are not listed. The source made the active and inactive calls. Unless noted, calls follow the shape of the full dose curve.

Data on seven compounds can be found in PubChem BioAssay (NCATS).

Glucocorticoid receptor (Homo sapiens), sequence (P04150 whole entry, looked up, the tested form may be a part): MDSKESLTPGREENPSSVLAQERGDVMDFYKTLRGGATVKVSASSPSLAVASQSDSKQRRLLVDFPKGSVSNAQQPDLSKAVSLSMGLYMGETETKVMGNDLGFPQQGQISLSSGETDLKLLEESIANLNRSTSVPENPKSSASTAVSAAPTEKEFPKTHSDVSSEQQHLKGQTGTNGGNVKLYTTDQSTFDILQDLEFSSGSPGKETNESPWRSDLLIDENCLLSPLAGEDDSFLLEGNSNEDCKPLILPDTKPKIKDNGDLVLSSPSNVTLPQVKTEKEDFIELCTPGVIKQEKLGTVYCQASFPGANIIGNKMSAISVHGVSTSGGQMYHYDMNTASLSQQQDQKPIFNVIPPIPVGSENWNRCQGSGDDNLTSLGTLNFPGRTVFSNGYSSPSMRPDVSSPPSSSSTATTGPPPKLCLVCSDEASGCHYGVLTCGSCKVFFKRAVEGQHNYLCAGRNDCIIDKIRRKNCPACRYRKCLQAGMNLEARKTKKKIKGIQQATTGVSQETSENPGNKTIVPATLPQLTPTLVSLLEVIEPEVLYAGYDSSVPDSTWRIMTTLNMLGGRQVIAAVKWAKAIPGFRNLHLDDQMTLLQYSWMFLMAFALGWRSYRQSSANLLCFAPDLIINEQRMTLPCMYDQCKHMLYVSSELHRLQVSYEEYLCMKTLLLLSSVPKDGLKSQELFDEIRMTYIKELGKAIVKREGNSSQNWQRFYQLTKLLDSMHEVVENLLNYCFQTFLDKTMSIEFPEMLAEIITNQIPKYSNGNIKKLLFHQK
3',5'-cyclic-AMP phosphodiesterase 4B (Homo sapiens), sequence (Q07343 whole entry, looked up): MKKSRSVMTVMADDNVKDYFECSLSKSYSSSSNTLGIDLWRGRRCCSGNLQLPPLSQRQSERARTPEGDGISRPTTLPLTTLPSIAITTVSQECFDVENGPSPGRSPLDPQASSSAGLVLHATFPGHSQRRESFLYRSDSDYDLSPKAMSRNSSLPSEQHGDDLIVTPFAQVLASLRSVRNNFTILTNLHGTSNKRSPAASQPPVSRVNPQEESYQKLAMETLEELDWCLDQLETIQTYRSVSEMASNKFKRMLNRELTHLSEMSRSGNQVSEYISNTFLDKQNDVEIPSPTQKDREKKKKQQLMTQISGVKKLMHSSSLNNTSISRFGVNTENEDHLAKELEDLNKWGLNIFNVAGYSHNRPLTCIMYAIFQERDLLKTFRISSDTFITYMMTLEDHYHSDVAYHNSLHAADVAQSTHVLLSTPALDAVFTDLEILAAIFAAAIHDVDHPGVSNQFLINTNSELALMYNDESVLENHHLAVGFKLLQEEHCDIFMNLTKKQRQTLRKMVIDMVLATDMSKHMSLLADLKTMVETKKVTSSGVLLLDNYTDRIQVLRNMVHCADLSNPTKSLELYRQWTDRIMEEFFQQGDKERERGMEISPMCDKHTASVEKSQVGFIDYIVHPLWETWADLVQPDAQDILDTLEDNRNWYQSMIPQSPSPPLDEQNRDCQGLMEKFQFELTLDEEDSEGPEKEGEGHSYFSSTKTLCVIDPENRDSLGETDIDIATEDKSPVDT
Lysosomal acid glucosylceramidase (Homo sapiens), sequence (P04062 whole entry, looked up): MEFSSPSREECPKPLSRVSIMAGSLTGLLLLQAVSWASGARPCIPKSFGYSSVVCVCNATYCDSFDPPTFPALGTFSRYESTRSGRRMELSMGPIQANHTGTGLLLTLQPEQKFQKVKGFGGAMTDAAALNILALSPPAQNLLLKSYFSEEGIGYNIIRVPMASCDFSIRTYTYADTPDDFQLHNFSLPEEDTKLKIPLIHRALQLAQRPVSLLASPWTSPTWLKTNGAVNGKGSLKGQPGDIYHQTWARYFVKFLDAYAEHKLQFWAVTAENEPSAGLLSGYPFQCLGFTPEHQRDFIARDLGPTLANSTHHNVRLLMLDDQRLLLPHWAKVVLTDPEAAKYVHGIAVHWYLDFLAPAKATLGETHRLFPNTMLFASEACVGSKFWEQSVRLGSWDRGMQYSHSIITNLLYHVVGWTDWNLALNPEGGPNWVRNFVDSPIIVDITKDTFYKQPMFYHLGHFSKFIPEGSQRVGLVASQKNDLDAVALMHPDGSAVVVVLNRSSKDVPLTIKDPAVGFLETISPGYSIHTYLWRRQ
Cytochrome P450 1A2 (Homo sapiens), sequence (P05177 whole entry, looked up): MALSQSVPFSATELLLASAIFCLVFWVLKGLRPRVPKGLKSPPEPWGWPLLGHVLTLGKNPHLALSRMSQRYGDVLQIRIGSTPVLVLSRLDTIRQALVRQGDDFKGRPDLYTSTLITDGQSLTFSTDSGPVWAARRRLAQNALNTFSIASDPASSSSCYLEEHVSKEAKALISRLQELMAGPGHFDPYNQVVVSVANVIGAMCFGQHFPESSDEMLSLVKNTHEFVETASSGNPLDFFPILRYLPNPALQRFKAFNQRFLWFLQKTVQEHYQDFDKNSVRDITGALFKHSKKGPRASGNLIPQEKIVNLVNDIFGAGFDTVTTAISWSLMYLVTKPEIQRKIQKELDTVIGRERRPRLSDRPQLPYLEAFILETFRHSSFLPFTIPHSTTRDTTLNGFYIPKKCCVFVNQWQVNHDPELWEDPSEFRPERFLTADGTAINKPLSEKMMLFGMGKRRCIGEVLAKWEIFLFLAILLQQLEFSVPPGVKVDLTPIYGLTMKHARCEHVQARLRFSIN
Cytochrome P450 3A4 (Homo sapiens), sequence (P08684 whole entry, looked up): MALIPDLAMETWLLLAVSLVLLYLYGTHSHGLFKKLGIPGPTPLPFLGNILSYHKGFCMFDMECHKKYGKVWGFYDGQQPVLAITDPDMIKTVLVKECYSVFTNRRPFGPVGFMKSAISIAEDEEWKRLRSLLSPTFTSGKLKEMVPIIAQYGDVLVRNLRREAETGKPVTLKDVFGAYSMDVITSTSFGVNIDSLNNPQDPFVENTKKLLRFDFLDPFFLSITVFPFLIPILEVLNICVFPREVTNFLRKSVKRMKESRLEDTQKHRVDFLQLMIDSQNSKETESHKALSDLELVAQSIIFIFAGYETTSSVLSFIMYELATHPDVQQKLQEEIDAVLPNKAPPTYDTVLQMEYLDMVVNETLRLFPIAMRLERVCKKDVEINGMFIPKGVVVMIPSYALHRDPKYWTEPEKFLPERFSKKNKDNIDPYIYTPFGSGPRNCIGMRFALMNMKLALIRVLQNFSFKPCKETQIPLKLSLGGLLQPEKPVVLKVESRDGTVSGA
Cytochrome P450 2D6 (Homo sapiens), sequence (P10635 whole entry, looked up): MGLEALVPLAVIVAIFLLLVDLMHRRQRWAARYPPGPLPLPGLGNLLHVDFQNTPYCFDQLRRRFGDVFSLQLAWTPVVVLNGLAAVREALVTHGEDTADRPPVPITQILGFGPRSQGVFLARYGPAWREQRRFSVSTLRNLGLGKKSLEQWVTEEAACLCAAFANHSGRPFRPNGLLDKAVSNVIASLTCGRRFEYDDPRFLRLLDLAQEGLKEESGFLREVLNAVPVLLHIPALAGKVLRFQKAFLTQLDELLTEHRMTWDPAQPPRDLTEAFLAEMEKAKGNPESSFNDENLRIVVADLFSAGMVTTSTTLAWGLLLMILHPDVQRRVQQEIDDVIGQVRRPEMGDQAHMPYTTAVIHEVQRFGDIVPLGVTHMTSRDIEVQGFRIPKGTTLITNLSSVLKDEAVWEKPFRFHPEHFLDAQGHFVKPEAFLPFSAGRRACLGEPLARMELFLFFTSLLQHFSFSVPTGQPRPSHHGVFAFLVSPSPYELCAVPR

Take `O=C(c1ccco1)N1CCC2(CC1)CN(c1ccccn1)C2`: the values for the Potency in experiment [1], in experiment [5] and in [9] were > 11.4 µM (inactive), > 46 µM (inactive) and 10 µM (active), respectively. Also, the activity change, negative = inhibition in [2] is 2.14% (inactive); in experiment [10], 5.94% (inactive). The Potency result in [3], in experiment [6], in experiment [7] and in experiment [8] was “inactive” throughout. Also, the activity, negative = inhibition in [4] is -14.8% (inactive). Moreover, the values for the max response in experiment [10] (setting [14]) and in [10] (setting [15]) were 3% and 11.7%, respectively. In [11], the result was inactive.

For `CC(C)CN1CCCC2(CCN(S(=O)(=O)c3ccccc3)CC2)C1`, the Potency in experiment [1] is > 11.4 µM (inactive); in experiment [5], > 46 µM (inactive). Also, the activity change, negative = inhibition was 1.33% (inactive) in [2] and 2.73% (inactive) in experiment [10]. The Potency entry in experiment [3], in experiment [6], in experiment [7] and in [9] was “inactive” in each case. Further, the activity, negative = inhibition in [4] was 0.203% (inactive). Besides, the max response in experiment [10] (setting [14]) was 12.5%; in experiment [10] (setting [15]), 15.5%. Also, the result in [11] was inactive.

In the case of `COc1ccccc1CN1CCCC2(CCN(C(=O)c3c(C)noc3C)CC2)C1`, the Potency is > 11.4 µM (inactive) in experiment [1] and > 46 µM (inactive) in [5]. Also, the activity change, negative = inhibition in experiment [2] is -9.04% (inactive); in [10] it was 1.7% (inactive). Besides, the Potency result in [3], in [6], in [7] and in experiment [9] was “inactive” each time. For the same compound, the activity, negative = inhibition in experiment [4] was -7.32% (inactive). For the same compound, the max response in experiment [10] (setting [14]) was determined as 14.6%; in [10] (setting [15]) it was 17.9%. Besides, in [11], the outcome was inactive.

Regarding `Cc1noc(C)c1C(=O)N1CCC2(CCCN(c3ccncc3)C2)CC1`, the Potency in experiment [1] is > 11.4 µM (inactive); in [5] it was > 46 µM (inactive). The activity change, negative = inhibition in experiment [2] was 6.75% (inactive); in [10], 5.44% (inactive). Besides, the Potency entry in [3], in experiment [6], in [7] and in [9] was “inactive” throughout. Besides, in experiment [4], the activity, negative = inhibition is 8.27% (inactive). Also, the max response in experiment [10] (setting [14]) was found to be 15.3%; in experiment [10] (setting [15]), 23.4%. The result in [11] was inactive.

As for `CS(=O)(=O)N1CCC2(CCCN(C(c3ccccc3)c3ccccc3)C2)CC1`, the Potency in [1] was > 11.4 µM (inactive); in experiment [5], > 46 µM (inactive); in experiment [8] it was 3.98 µM (active); in experiment [12], 5.01 µM (active). In addition, the figures for the activity change, negative = inhibition in experiment [2] and in experiment [10] were -6.2% (inactive) and 2.84% (inactive), respectively. For the same compound, the Potency entry in experiment [3], in experiment [6], in [7] and in experiment [9] was “inactive” each time. Besides, the activity, negative = inhibition in [4] is 12.1% (inactive). The max response in experiment [10] (setting [14]) was 13.3%; in experiment [10] (setting [15]) it was 16.2%. In addition, in experiment [11], the result was inactive.

Regarding `Cn1cccc1C(=O)N1CCC2(CCCN(Cc3ccccc3)C2)CC1`, the Potency in [1] was > 11.4 µM (inactive); in [5], > 46 µM (inactive). Besides, the activity change, negative = inhibition in [2] is -4.68% (inactive); in experiment [10] it was 3.59% (inactive). Besides, the Potency result in [3], in experiment [6], in experiment [7] and in experiment [9] was “inactive” in each case. Moreover, in [4], the activity, negative = inhibition was -3.12% (inactive). For the same compound, the max response in experiment [10] (setting [14]) is 2.52%; in experiment [10] (setting [15]), 8.85%. Also, in experiment [11], the result was inactive.

As for `N#Cc1ccc(CN2CC[C@@]3(CCCN(C(=O)c4cc(C(F)(F)F)cc(C(F)(F)F)c4)C3)C2)cc1`, the Potency was > 11.4 µM (inactive) in [1], 25.1 µM (active) in [3], > 46 µM (inactive) in experiment [5] and 5.01 µM (active) in [8]. Further, the values for the activity change, negative = inhibition in experiment [2] and in experiment [10] were 17.7% (inactive) and 2.06% (inactive), respectively. In experiment [4], the activity, negative = inhibition was -2.46% (inactive). In addition, the Potency result in experiment [6], in experiment [7] and in experiment [9] was “inactive” in each case. The activation in experiment [13] was 13.6% (inactive). Also, the values for the max response in experiment [10] (setting [14]) and in [10] (setting [15]) were -0.217% and 4.67%, respectively. Further, the outcome in experiment [11] was inactive.
